# The entries come from a sample that favours hits as a whole.
# Mito fusion yeast: blocks mitochondrial division or promotes mitochondrial fusion; S. cerevisiae fusion-defective mutant growth rescue, CellTiterGlo 48 h; Potency, µM (top dose mostly 46.1 µM), for the others: at the highest dose growth rescue (activation), most hits filed as activators; hit rate 0.23% among 320,000; AID 485298; note: potency is the fitted concentration of half-maximal effect; % of control where 0% means no effect; nearly all actives have a fitted effect of over 45% in size
#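 Yeast fusion mutant, YPEG (non-fermentable carbon), compound, 48 h at 37C non-permissive; CellTiterGlo added, 10 min RT, luminescence read. Rescued growth = division inhibition.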
# RGS4 inh: human RGS4 inhibition; hit rate 0.039% among 390,000; Transcreener GDP fluorescence polarization, RGS4-accelerated GTP hydrolysis; P49798; Potency, µM (titrated, usually from 114 µM), for the others: top-dose activity change, negative = inhibition, most hits filed as inhibitors; note: potency is the fitted concentration of half-maximal effect; % is set by controls: 0 for no effect and ±100 for the full control effect; nearly all actives have a fitted effect of over 75% in size
#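 MLSMR compounds (23 nl, pin-transferred) preincubated 10 min at room temperature with a 500nM (2x) first reagent, then RGS4 at 900nM (2x) plus Transcreener GDP mix added; fluorescence polarization (620/688 nm) read before and after 90 min at 30 °C.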
# LDHA inh: blocks human lactate dehydrogenase A. hit rate 0.15% among 480,000. AID 1347041. purified LDHA, NADH/diaphorase-resazurin fluorescence; active compounds read low. P00338. activity change, % (values are at about 110 or 230 µM); in the data active = activity change below about -30%; inconclusive = mostly about -25% to -30%;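 note: plate controls were DMSO wells for no effect and wells without enzyme for full effect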
#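 Human LDH5 at 2 nM final in Tris HCl pH 7.4 with 0.06 mM NADH and 0.2 mM pyruvate, reacted 5 minutes at room temperature. Remaining NADH coupled via diaphorase/resazurin; resorufin fluorescence read at 0 and 20 minutes, normalized to enzyme-free and DMSO wells.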
# mIDH1 inhibitor: blocks human mutant IDH1 R132H enzyme | O75874 | IDH1-R132H enzyme, NADPH consumption, diaphorase/resazurin fluorescence | Potency, µM (top dose mostly 76.6 µM), for inactives: top-dose activity change, negative = inhibition, usual class: inhibitors | hit rate 0.093% among 390,000; note: potency is the fitted concentration of half-maximal effect; % is set by controls: 0 for no effect and ±100 for the full control effect; nearly all actives have a fitted effect of over 65% in size
# Target sequence (O75874 whole entry R132H, stated change not applied): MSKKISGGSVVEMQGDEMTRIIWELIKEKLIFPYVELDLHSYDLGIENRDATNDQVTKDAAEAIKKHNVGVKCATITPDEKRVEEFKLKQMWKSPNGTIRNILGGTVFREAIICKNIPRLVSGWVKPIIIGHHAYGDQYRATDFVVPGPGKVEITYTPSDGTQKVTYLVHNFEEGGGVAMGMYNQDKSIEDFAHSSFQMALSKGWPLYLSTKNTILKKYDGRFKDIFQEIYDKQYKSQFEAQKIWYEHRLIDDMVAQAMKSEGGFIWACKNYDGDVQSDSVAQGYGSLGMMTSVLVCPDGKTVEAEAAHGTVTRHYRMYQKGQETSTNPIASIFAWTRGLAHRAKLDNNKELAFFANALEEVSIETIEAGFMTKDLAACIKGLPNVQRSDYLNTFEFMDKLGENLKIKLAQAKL
#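 IDH1-R132H (0.5 ug/mL dispensed) in pH 7.5 Tris buffer was preincubated 30 min with compound, then given a substrate mix of 0.016 mM NADPH and 2 mM alpha-KG for 80 min at room temperature; remaining NADPH was read by diaphorase/resazurin fluorescence.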
# S-ASM inh: blocks human secretory acid sphingomyelinase | AID 504937 | placental ASM, HMU-PC fluorogenic substrate, 60 min | Potency, µM (titrated, usually from 57.5 µM), for inactives: at the top dose activity change, negative = inhibition, actives largely listed as inhibitors | hit rate 0.006% among 340,000 | P17405; note: potency is the fitted concentration of half-maximal effect
#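 Human placenta-derived ASM enzyme was preincubated with compound for 10 minutes at room temperature, then given fluorogenic substrate HMU-PC0 (9 uM final) for 60 minutes at 37 °C; a pH 10 stop preceded fluorescence reading at Ex 386/Em 447 nm.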
# ClpP mod: qHTS Assay for Activators of ClpP; ATP-dependent Clp protease proteolytic subunit (Bacillus subtilis (strain 168)), P80244; purified B. subtilis ClpP, FRET peptide cleavage, 20 min; Potency, µM (series often up to 57.5 µM), for the others: at the top dose activity change, negative = active; hit rate 1.9% among 340,000; AID 651965, 2013; active = well fitted falling curve with a large enough effect; inconclusive = small, poorly fitted or top-dose-only effect; inactive = no such curve, though single readings can be large or run the other way; note: potency is the fitted concentration of half-maximal effect; the source files actives as falling curves though it sought activators and does not explain the sign; nearly all actives have a fitted effect of over 65% in size
# Target sequence (P80244 whole entry, looked up): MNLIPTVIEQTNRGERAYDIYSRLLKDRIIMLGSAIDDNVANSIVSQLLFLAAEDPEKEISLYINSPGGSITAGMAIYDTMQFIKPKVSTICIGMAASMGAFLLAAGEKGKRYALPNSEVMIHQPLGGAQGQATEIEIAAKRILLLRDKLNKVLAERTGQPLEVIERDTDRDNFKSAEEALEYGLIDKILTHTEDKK
#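 Purified B. subtilis ClpP, 10 microg/mL final in Tris/HCl pH8 with KCl, BSA, glycerol and Tween-20, cleaved an Abz/nitrotyrosine-quenched decapeptide. Fluorescence (ex 320, em 430) was read at 0 and 20 min at room temperature. Delta was normalized to 5.8 microM ADEP and DMSO/no-enzyme controls.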
# The depositor's hits bear a star; i = inactive; ? = inconclusive; · = not tested or not shown; ! = not confirmed by another sample; [ ] = remark or other dose. Unless noted, calls come from the whole dose curve; as a rule, active = well fitted curve in the direction sought with a large enough effect; inconclusive = small, poorly fitted or top-dose-only effect, or another doubt; inactive = no such curve, though single readings can be large; an effect the other way counts as inactive or inconclusive.
SMILES,Mito fusion yeast,RGS4 inh,LDHA inh,mIDH1 inhibitor,S-ASM inh,ClpP mod
COc1ccccc1C(=O)NC(=O)CSc1c(Cl)cccc1Cl,·,·,0,·,·,·
O=C(/C=C/c1cccs1)Nc1cccc(NC(=O)/C=C/c2cccs2)n1,14µM*,15%,-9,-4%,-8%,-4%
N#Cc1c(N)n(CCc2ccc(F)cc2)c2nc3ccccc3nc12,1%,-12%,13,3%,i,32µM*
COCCNC(=O)CSc1cc(C)c2ccccc2n1,·,·,7,·,·,·
Brc1ccc(CN2CCSCC2)cc1,3%,-25%,-30*,1%,3%,-1%
COc1ccc(-c2nc(Cc3ccccc3Cl)no2)cc1OC,·,·,3,·,·,·
O=c1[nH]c2cc3c(cc2cc1CN(Cc1cccs1)Cc1nnnn1Cc1ccco1)OCCO3,2%,?,4,-12%,36%,?
O=C(O)C(=O)/C(=C\c1cccc2ccccc12)c1ccc2ccccc2n1,4%,-23%,-7,-9%,i,16µM*
COc1ccc2[nH]c(=O)c(-c3noc(-c4cccs4)n3)cc2c1,·,·,-38*,·,·,·
CCNC(=O)c1cnc2sc(N3CCCCCC3)nn2c1=O,·,-15%,1,5%,·,11µM*
CSc1ccc(CN(C)CC(=O)NC(=O)NCc2ccco2)cc1,·,·,4,·,·,·
Cc1cc(-c2ccccc2)n2nc(-c3cccc(Br)c3)cc2n1,·,-15%,2,-3%,·,-27%
COc1ccccc1NC(=O)CSc1nc2n[nH]c(C)c2c(=N)n1-c1ccccc1Cl,22µM*,-10%,2,9%,-19%,-10%
CCc1nc2ccc(C(=O)NCCc3ccc(OC)cc3OC)cc2nc1CC,·,11%,3,-11%,·,32µM*
COc1ccc(-c2nc(CS(=O)CC(=O)NCc3ccc(C)cc3)c(C)o2)cc1OC (stereo not drawn),-16%,9%,-6,7%,5%,4%
CCOC(=O)c1cnc2ccccc2c1N1CCOCC1,·,·,14,·,·,·
CC(=O)Nc1ccc2[nH]c(C)cc(=O)c2c1,0%,-38%,-3,3%,6%,32µM*
COc1ccc2oc(C(=O)OCC(=O)NC(=O)NC(C)C)c(C)c2c1,-4%,-14%,0,2%,?,32µM*
COC1(OC)C(/C=C/c2ccc(C)cc2)C(C#N)(C#N)C1(OC)OC (stereo not drawn),·,20%[11.4 µM],3,-3%,0%,32µM*
O=C(NCc1ccccc1Cl)c1ccc(S(=O)(=O)N2CCCC2)cc1,0%,5%,-3,-1%,2%,1%
CN(C)c1ccc(C(=O)NNC(=O)c2ccc(Cl)cc2)cc1,-6%,-15%,-48*,-5%,-4%,·
Cc1cccc(NC(=O)CC(C)(C(=O)O)c2ccccc2)c1C (stereo not drawn),·,·,1,·,·,·
CCOC(=O)C1CCN(C(=O)CC(NS(=O)(=O)c2ccc(OC)cc2)C(C)C)CC1 (stereo not drawn),-6%,-3%[11.4 µM],-3,0%,1%,32µM*
CC(=O)Nc1ccc(S(=O)(=O)NCCC(=O)N2CCC(Cc3ccccc3)CC2)cc1,1%,-3%,-1,3%,1%,11µM*
CN(CC(=O)Nc1cccc(F)c1)C(=O)CCCN1C(=O)c2cccc3cccc(c23)C1=O,7%,1%,-6,5%,-8%,14µM*
SMILES,Mito fusion yeast,RGS4 inh,LDHA inh,mIDH1 inhibitor,S-ASM inh,ClpP mod
FC(F)(F)c1cccc(/C=N/N=C(c2ccccc2)c2ccccc2)c1,·,·,-1,·,·,·
Cc1ccc(S(=O)(=O)N2CCC(C(=O)NNC(=O)c3ccccc3O)CC2)cc1C,3%,-33%,5,0%,1%,?
CCn1c(SCC(=O)N(C)CC(=O)Nc2cccc(OC)c2)nnc1-c1ccco1,-7%,3%,-4,3%,4%,28µM*
O=C(CSC1=Nc2ccccc2C2=NC(c3ccccc3)C(=O)N12)NC1CCCCC1 (stereo not drawn),0%,25%,-2,-7%,59%,11µM*
CC(C)C(=O)Nc1ccccc1Sc1ccccc1,·,·,1,·,·,·
O=c1[nH]ncc2c3ccccc3n(Cc3cccc(Cl)c3)c12,13%,-42%,-4,4%,32µM*,·
CCOC(=O)N1CCN(C(=O)c2ccc3c(c2)sc2nc(-c4ccccc4)cn23)CC1,0%,5%,-3,1%,-8%,-10%
COc1ccc(Oc2c(C)oc3c(CN(C)C)c(O)ccc3c2=O)cc1,4%,7%,-1,-1%,64%,28µM*
COc1ccc2oc(C(=O)OCC(=O)Nc3ccc(N4CCOCC4)cc3)c(C)c2c1,-5%,-26%,-3,-1%,-1%,32µM*
Cc1cccc(Nc2nnc(SCC(=O)c3ccc(Br)s3)s2)c1,·,·,-10,·,·,·
COC(=O)c1ccc2c(c1)C(=O)/C(=C/c1ccc(C)cc1)O2,1%,-12%,0,3%,3%,28µM*

# Screening results as filed in PubChem BioAssay.
